Laboratory results from PubChem BioAssay (NCATS).
Records with an inconclusive call do not appear. Activity calls are given as the source filed them. Unless noted, calls follow the shape of the dose curve; as a rule, active = well fitted curve in the direction sought with a large enough effect; inconclusive = small, poorly fitted or top-dose-only effect, or another doubt; inactive = no such curve, though single readings can be large; an effect the other way counts as inactive or inconclusive.

Tests used:
[1] = Cell Viability - BJ (AID 421; calls by dose curve;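 also: potency is read from the fitted curve at half-maximal effect; cells exposed to compound for 40 hours at 37 °C before readout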); settings: BJ fibroblast viability, qHTS
How it was run: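 Quantitative HTS: ATP depletion in BJ cells after 40 hr compound exposure in complete culture medium, detected with CellTiter-Glo; AC50 from standard Hill fits.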

[2] = Cell Viability - Jurkat (AID 426;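 active = dose-dependent loss of cell ATP signal giving a full or clear fitted curve, ranked by lower potency value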; also: potency is read from the fitted curve at half-maximal effect); settings: qHTS
How it was run: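 qHTS, 1536-well; Jurkat E6-1, 5000 cells/well, complete medium; cpd 40 hr, 37 °C; CellTiter-Glo 20 min RT; luminescence. AC50 by Hill fit.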

[3] = Cell Viability - Hek293 (AID 427;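 active = compounds whose dose-response curve shows a full or clear partial loss of cell viability, called from curve shape rather than a numeric limit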;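 also: potency is read from the fitted curve at half-maximal effect; cells exposed to compound for 40 hours at 37 °C before reading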); settings: qHTS
How it was run: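 AC50 values derive from Hill-modelled concentration-response of ATP-based luminescence, normalized between DMSO-only and 100 uM tamoxifen controls. Cells were exposed in complete culture medium for 40 hr at 37 °C before detection.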

[4] = Cell Viability - HepG2 (AID 433; calls by dose curve;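 also: potency is read from the fitted curve at half-maximal effect; potency for ATP loss meaning cytotoxicity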); settings: qHTS
How it was run: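 ATP luminescence (CellTiter-Glo) after 40 h compound exposure, 37 °C, HepG2, 1500 cells/well, complete medium. Normalized: DMSO = basal, 100 uM tamoxifen = 100% inhibition. AC50 via standard Hill equation.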

[5] = Cell Viability - MRC5 (AID 434; calls by dose curve;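 also: potency is read from the fitted curve at half-maximal effect; potency reflects cytotoxicity seen as loss of intracellular ATP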); settings: MRC5 lung fibroblast viability, qHTS
How it was run: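 MRC5 normal human lung fibroblasts (1500/well) were treated with compounds for 40 hr at 37 °C in complete medium, and viable cells were measured as intracellular ATP by CellTiter-Glo luminescence. AC50 came from Hill fits, normalized to DMSO and 100 uM tamoxifen.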

[6] = Cell Viability - SK-N-SH (AID 435; calls by dose curve; also: potency is read from the fitted curve at half-maximal effect); settings: SK-N-SH neuroblastoma cell viability qHTS
How it was run: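 CellTiter-Glo ATP luminescence, 20 min RT read; cells pre-plated 5 hr, compound 40 hr at 37 °C, 1500 cells/well, complete medium. Normalized DMSO = 0, 100 uM tamoxifen = 100% inhibition; Hill-fit AC50.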

[7] = target: Mitogen-activated protein kinase 10 (Mus musculus) (UniProt Q61831); assay: JNK3 AlphaScreen Assay (AID 530; active = well fitted curve in either direction with a large enough effect, not every such curve was filed as active;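 also: kinase came from lysate of stimulated human HepG2 cells; signal reports phosphorylation of biotinylated GST-cJun 1-79 at Ser73 with 10 µM ATP; % is scaled to controls: 0 for no effect and ±100 for the full control effect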); settings: JNK3 lysate, c-Jun phosphorylation; series mostly up to 57.1 µM
How it was run: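 Inhibitors reduce antibody binding to phosphorylated biotin-cJun, lowering AlphaScreen luminescence. Lysates from HepG2 cells pre-activated by IL-1beta plus TNF-alpha supplied JNK3; compounds were titrated.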

[8] = Cell Viability - N2a (AID 540); settings: N2a mouse neuroblastoma cell viability; activity change, negative = cytotoxicity: at 92.2 µM (top of the series);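 also: plate controls were DMSO alone for no effect and tamoxifen control for full effect; nearly all actives have a fitted effect of over 45% in size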
How it was run: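 Luminescent ATP signal (CellTiter-Glo, 20 min at room temperature) served as the viability read-out after N2a cells were treated with compounds for 40 hours at 37 °C. Concentration-response data were fitted to the Hill equation for AC50.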

[9] = Cell Viability - NIH 3T3 (AID 541); settings: NIH 3T3 cell viability, qHTS; activity change, negative = cytotoxicity: at 92.2 µM (top of the series);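 also: plate controls were DMSO alone for no effect and tamoxifen positive control for full effect; nearly all actives have a fitted effect of over 25% in size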
How it was run: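 Luminescent ATP signal (CellTiter-Glo) served as the viability read-out after NIH 3T3 cells were exposed to compounds over a concentration range for 40 hr at 37 °C. Hill-equation modelling of concentration-response data gave AC50.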

[10] = Cell Viability - H-4-II-E (AID 543); settings: H-4-II-E rat hepatoma viability; series mostly up to 92.2 µM; also: % is scaled to controls: 0 for no effect and ±100 for the full control effect; nearly all actives have a fitted effect of over 35% in size
How it was run: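 Luminescent ATP signal (CellTiter-Glo) served as the viability read-out, with cytotoxicity seen as a concentration-dependent ATP drop. Cells were treated for 40 hours in complete medium. AC50 values derive from Hill-equation modelling.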

[11] = Cell Viability - SH-SY5Y (AID 544); settings: SH-SY5Y neuroblastoma cell viability; viability change, negative = cytotoxic: at 92.2 µM (top of the series); also: nearly all actives have a fitted effect of over 55% in size
How it was run: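 Luminescent ATP read-out (CellTiter-Glo) measures loss of viable SH-SY5Y neuroblastoma cells after 40 hr compound exposure at 37 °C. AC50 values derive from standard Hill modelling of qHTS concentration-response data.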

[12] = Cell Viability - Renal Proximal Tubule (AID 545); settings: renal proximal tubule cells viability, primary cells of rat origin; series mostly up to 91.7 µM; also: nearly all actives have a fitted effect of over 40% in size
How it was run: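 Rat kidney proximal tubule cells, freshly isolated; 1000 cells/well, 5 hr settle, compound 40 hr 37 °C. CellTiter-Glo 20 min RT, luminescence read. AC50 by standard Hill fit.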

[13] = Cell Viability - Mesenchymal (AID 546); settings: mesenchymal cells viability, qHTS; series mostly up to 91.7 µM;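 also: cells exposed to compound for 40 hours before reading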
How it was run: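 Normal human renal glomerulus-derived kidney mesenchymal cells, 1000 per well in complete medium, were treated with compounds for 40 hr at 37 °C. Viability was read as intracellular ATP by CellTiter-Glo luminescence; AC50 values came from Hill-equation fits of qHTS concentration-response data.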

[14] = Cellular Toxicity (caspase-3) HepG2 (AID 654); settings: HepG2 caspase-3 activation, luminescence; series mostly up to 92.2 µM;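 also: cells exposed to compound for 16 hours before reading; 0% = DMSO alone and 100% = caspase signal from 100 µM tamoxifen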
How it was run: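 Cells plated 5 hr at 37 °C, compound added, incubated 16 hr at 37 °C. Caspase-Glo 3/7 reagent followed, 20 min at room temperature, then luminescence read. Activation scored as signal increase; AC50 from Hill fit.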

[15] = Cellular Toxicity (caspase-3) Jurkat (AID 655); settings: Jurkat caspase-3 activation, luminescence; caspase-3 activation: at 92.2 µM (top of the series), DMSO = 0%, tamoxifen = 100%;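 also: cells exposed to compound for 16 h at 37 °C before reading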
How it was run: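 Luminescent caspase-3/7 readout (aminoluciferin substrate cleavage) in human T-cell leukemia Jurkat cells after 16 hr compound exposure. Concentration-response normalized to DMSO and 100 uM tamoxifen; AC50 by standard Hill equation.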

[16] = Cellular Toxicity (caspase-3) HUV-EC-C (AID 656); settings: HUV-EC-C cells, caspase-3 activation (apoptosis), vehicle = 0, 100 µM tamoxifen = 100%; series mostly up to 92.2 µM
How it was run: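 Luminescent caspase-3/7 activation (aminoluciferin substrate cleavage) in HUV-EC-C cells after 16 hr compound exposure, 37°C. Signal normalized to DMSO basal and 100 uM tamoxifen as 100%; AC50 from concentration-response fitted with the Hill equation.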

[17] = Cellular Toxicity (caspase-3) SHSY5Y (AID 657); settings: SH-SY5Y caspase-3 activation, DMSO zero, 10 µM staurosporine = 100%; series mostly up to 91.7 µM;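 also: cells exposed to compound for 16 hours at 37 °C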
How it was run: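 Luminescent caspase-3/7 readout (aminoluciferin release) in SH-SY5Y cells after 16 h compound exposure in complete medium. Activity scaled between DMSO basal and 10 uM staurosporine as 100%; concentration-response fitted to Hill equation for AC50.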

[18] = Cellular Toxicity (caspase-3) BJ (AID 658); settings: BJ fibroblasts, luminescence, normalized: DMSO 0%, staurosporine 100%; series mostly up to 91.7 µM;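 also: cells exposed to compound for 16 hours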
How it was run: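 Luminescent aminoluciferin-substrate cleavage reports caspase 3/7 activity in normal human BJ fibroblasts after 16 hr compound exposure at 37 °C. Normalized to DMSO (basal) and 10 uM staurosporine (100%); AC50 from Hill fit of concentration-response.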

[19] = Cellular Toxicity (caspase-3) MRC-5 (AID 659); settings: MRC-5 cells, luminescence, normalized: DMSO 0%, 10 µM staurosporine 100%; series mostly up to 91.7 µM;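 also: cells exposed to compound for 16 h at 37 °C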
How it was run: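 Luminescence from caspase-cleaved aminoluciferin substrate (Caspase-Glo 3/7, 1 hr RT) reports caspase 3/7 activity in MRC-5 lung fibroblasts after 16 hr compound exposure. Normalized to DMSO basal and 10 uM staurosporine as 100%; AC50 from Hill fits.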

[20] = Cell Viability - HUV-EC-C (AID 542); settings: HUV-EC-C endothelial cell viability, qHTS; series mostly up to 92.2 µM; also: % is scaled to controls: 0 for no effect and ±100 for the full control effect; nearly all actives have a fitted effect of over 35% in size
How it was run: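 qHTS cytotoxicity: HUV-EC-C, 1000 cells/well, 5 hr settle, compound 40 hr 37 °C, CellTiter-Glo, luminescence. AC50 via Hill equation.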

C=C(C)C(N)=O
inactive: Potency [1] > 92 µM | Potency [2] > 92 µM | Potency [3] > 92 µM | Potency [4] > 92 µM | Potency [5] > 92 µM | Potency [6] > 92 µM | outcome [7] | activity change, negative = cytotoxicity [8] -7.09% | Potency [9] | Potency [10] | Potency [11] | Potency [12] | Potency [13] | Potency [14] | caspase-3 activation [15] -0.182% | outcome [16] | outcome [17] | outcome [18] | outcome [19]

CCCCC(CC)COC(=O)CCCCC(=O)OCC(CC)CCCC (stereo not given)
inactive: Potency [1] > 92 µM | Potency [2] > 92 µM | Potency [3] > 92 µM | Potency [4] > 92 µM | Potency [5] > 92 µM | Potency [6] > 92 µM | outcome [7] | activity change, negative = cytotoxicity [8] 3.75% | Potency [9] | Potency [20] | Potency [11] | Potency [13] | Potency [14] | caspase-3 activation [15] -0.708% | outcome [16] | outcome [17] | outcome [18] | outcome [19]

O=Cc1cccc(Br)c1
inactive: Potency [1] > 92 µM | Potency [2] > 92 µM | Potency [3] > 92 µM | Potency [4] > 92 µM | Potency [5] > 92 µM | Potency [6] > 92 µM | outcome [7] | activity change, negative = cytotoxicity [8] 0.0642% | Potency [9] | Potency [10] | Potency [11] | Potency [12] | Potency [13] | Potency [14] | caspase-3 activation [15] 2.44% | outcome [16] | outcome [17] | outcome [18] | outcome [19]

Nc1cc(S(=O)(=O)O)ccc1O
inactive: Potency [1] > 92 µM | Potency [2] > 92 µM | Potency [3] > 92 µM | Potency [4] > 92 µM | Potency [5] > 92 µM | Potency [6] > 92 µM | outcome [7] | activity change, negative = cytotoxicity [8] -15.5% | Potency [9] | Potency [10] | Potency [11] | Potency [12] | Potency [13] | Potency [14] | caspase-3 activation [15] -0.212% | outcome [16] | outcome [17] | outcome [18] | outcome [19]

Nc1ccccc1[N+](=O)[O-]
inactive: Potency [1] > 92 µM | Potency [2] > 92 µM | Potency [3] > 92 µM | Potency [4] > 92 µM | Potency [5] > 92 µM | Potency [6] > 92 µM | outcome [7] | activity change, negative = cytotoxicity [8] -9.35% | Potency [9] | Potency [20] | Potency [12] | Potency [13] | Potency [14] | outcome [16] | outcome [17] | outcome [18] | outcome [19]

CCCCCCCCCCCCC1CO1 (stereo not given)
inactive: Potency [1] > 92 µM | Potency [2] > 92 µM | Potency [3] > 92 µM | Potency [4] > 92 µM | Potency [5] > 92 µM | Potency [6] > 92 µM | outcome [7] | activity change, negative = cytotoxicity [8] 6.57% | Potency [9] | Potency [10] | Potency [11] | Potency [12] | Potency [13] | Potency [14] | caspase-3 activation [15] -0.853% | outcome [16] | outcome [17] | outcome [18] | outcome [19]

BrC/C=C/CBr
inactive: Potency [1] > 92 µM | Potency [2] > 92 µM | Potency [3] > 92 µM | Potency [4] > 92 µM | Potency [5] > 92 µM | Potency [6] > 92 µM | outcome [7] | activity change, negative = cytotoxicity [8] 6.2% | Potency [9] | Potency [10] | Potency [11] | Potency [12] | Potency [13] | caspase-3 activation [15] 1.67% | outcome [16] | outcome [17] | outcome [19]

Cc1c(N)cccc1N
inactive: Potency [1] > 92 µM | Potency [2] > 92 µM | Potency [3] > 92 µM | Potency [4] > 92 µM | Potency [5] > 92 µM | Potency [6] > 92 µM | outcome [7] | activity change, negative = cytotoxicity [8] -3.84% | Potency [9] | Potency [10] | Potency [11] | Potency [12] | Potency [13] | Potency [14] | caspase-3 activation [15] -0.535% | outcome [16] | outcome [17] | outcome [18] | outcome [19]

O=C1NC(=O)c2cc([N+](=O)[O-])ccc21
inactive: Potency [1] > 92 µM | Potency [2] > 92 µM | Potency [3] > 92 µM | Potency [4] > 92 µM | Potency [5] > 92 µM | Potency [6] > 92 µM | outcome [7] | activity change, negative = cytotoxicity [8] -3.32% | Potency [9] | Potency [20] | Potency [12] | Potency [13] | Potency [14] | caspase-3 activation [15] 0.91% | outcome [16] | outcome [17] | outcome [18] | outcome [19]

O=C(O)c1cccc(Cl)c1Cl
inactive: Potency [1] > 92 µM | Potency [2] > 92 µM | Potency [3] > 92 µM | Potency [4] > 92 µM | Potency [5] > 92 µM | Potency [6] > 92 µM | outcome [7] | activity change, negative = cytotoxicity [8] -7.38% | Potency [9] | Potency [10] | Potency [11] | Potency [12] | Potency [13] | Potency [14] | caspase-3 activation [15] 0.107% | outcome [16] | outcome [17] | outcome [19]

C=C(C)C(=O)OCCCCCC
inactive: Potency [1] > 92 µM | Potency [2] > 92 µM | Potency [3] > 92 µM | Potency [4] > 92 µM | Potency [5] > 92 µM | Potency [6] > 92 µM | outcome [7] | activity change, negative = cytotoxicity [8] -2.36% | Potency [9] | Potency [10] | Potency [11] | Potency [13] | Potency [14] | caspase-3 activation [15] 2.29% | outcome [16] | outcome [17] | outcome [18]
